# Assay results taken from PubChem BioAssay AID1489 (National Center for Advancing Translational Sciences (NCATS), 2009).
# Results filed as inconclusive are left out. A number with no mark means an inactive call. Active and inactive are the calls of the source. Calls come from the whole dose curve; as a rule, active = well fitted antagonist curve with a large enough effect in the main read-out, with a control signal flat; inconclusive = small, poorly fitted or top-dose-only effect; inactive = no such curve, though single readings can be large or run the other way.
# Molecular target: Neuropeptide S receptor (Homo sapiens) (UniProt Q6W5P4)
# Sequence (Q6W5P4 whole entry, looked up): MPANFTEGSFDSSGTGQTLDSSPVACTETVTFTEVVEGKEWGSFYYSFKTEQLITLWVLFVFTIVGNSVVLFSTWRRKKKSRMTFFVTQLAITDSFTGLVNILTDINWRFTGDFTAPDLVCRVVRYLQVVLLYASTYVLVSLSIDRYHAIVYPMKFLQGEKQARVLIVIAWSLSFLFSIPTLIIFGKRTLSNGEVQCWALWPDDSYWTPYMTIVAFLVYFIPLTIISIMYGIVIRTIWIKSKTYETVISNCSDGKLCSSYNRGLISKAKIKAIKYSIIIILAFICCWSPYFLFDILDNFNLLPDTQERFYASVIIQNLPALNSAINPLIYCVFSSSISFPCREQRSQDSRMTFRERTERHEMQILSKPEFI
# Experiment: Confirmation Concentration-Response Assay for Antagonists of the Neuropeptide S Receptor: Calcium Signal Transduction
# Settings: CHO-NPSR cells, NPS-induced calcium flux, FDSS; series mostly up to 19.3 µM; activity change, negative = inhibition: at the top concentration
# Procedure, shortened: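 CHO cells stably expressing human NPSR, loaded with calcium dye; compounds added, then stimulated with NPS (60 nM in stimulation reagent). Fluorescence (Ex 480, Em 520–560 nm) recorded kinetically on FDSS; AC50 from Hill fit.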
Structure (SMILES),"activity change, negative = inhibition [%]",Potency
C/C(=N\NC(=S)NC1CCCCC1)c1c(F)cccc1F,-22.3,
C/C(=N\Nc1ncc(Cl)cc1Cl)c1ccccn1,,2.51 µM (active)
O=C(CSC1=NCCS1)Nc1ccnc2ccccc12,-15.5,
CCSc1nc2c(c(=O)n1Cc1ccccc1)SC(C)C2 (stereo not drawn),-2.84,
COc1cccc2sc(Nc3nc(-c4ccccn4)cs3)nc12,,3.16 µM (active)
O=C(/C(=C/c1ccc(Cl)cc1)c1nc2ccccc2[nH]1)c1cccs1,,8.91 µM (active)
COc1ccc(/C=C2\CCCC3C2=NN(C(=O)c2ccco2)C3c2ccc(OC)c(OC)c2)cc1OC (stereo not drawn),14.6,
Cc1cccnc1NC(=O)c1c(O)c2cccc3c2n(c1=O)CCC3,-5.87,
CN(C)c1ccc(N=Cc2ccco2)cc1,-23.3,
Cc1cc(C)n(-c2nc(NC(C)C)nc(NC(C)C)n2)n1,29,
CC(C)Cc1nc(N2CCN(C(=O)c3ccccc3)CC2)c(C#N)c2c1CCC2,16,
NC(=O)OCC(COC(N)=O)c1ccccc1,20.6,
CCC(C)(C)NC(=O)Cc1ccc(C)cc1,10.7,
CC(=O)c1sc(N/N=C\c2ccccc2O)nc1C,,1.12 µM (active)
Cn1nc(-c2ccc(Cl)cc2)nc2c(=O)n(C)c(=O)nc1-2,25.8,
CCCN1C(=O)/C(=C\C=C2/C=CN(CC)c3ccccc32)SC1=S,-24.1,
Cc1ccc(S(=O)(=O)Nc2cccc3ncccc23)s1,,3.16 µM (active)
NC(=S)N/N=C/c1ncc(C(F)(F)F)cc1Cl,-1.3,
Cn1c(C(=O)NCCN2CCc3ccccc3C2)cc2c(=O)[nH]c3ccccc3c21,3.7,
Cc1oc2c(c1C(=O)NCc1cccnc1)C(=O)c1ccccc1C2=O,16.4,
COc1cccc(N2CCN(c3ncnc4c3[nH]c3ccc(F)cc34)CC2C)c1 (stereo not drawn),,0.631 µM (active)
CCCCCN1C=CC=C/C1=C\C=C(C#N)C#N,-25.1,
N#CC(C#N)=c1ccc2c(c1)NC1(CCCCC1)N=2,-13.1,
